This is an account of results in PubChem BioAssay (NCATS).

Experiment [1] can be described thus: UWB1.289 Cancer Cell Toxicity qHTS against the NCATS CANVASS Library (AID 1347347). Note: nearly all actives have a fitted effect of over 60% in size. Note: potency is the fitted concentration of half-maximal effect. The essentials: (§1)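 Per well, 1000 cells; exposure 72 h with compound at 11 final concentrations; readout CellTiter-Glo luminescence.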
In general terms: qHTS replaces the single test concentration by a dilution series.

Experiment [2] can be described thus: A2780 Cisplatin Sensitive Ovarian Cancer Cell Toxicity qHTS against the NCATS CANVASS Library (AID 1347353). Note: nearly all actives have a fitted effect of over 60% in size. Note: potency is the fitted concentration of half-maximal effect. The gist of the method:
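Cells are plated at 750 per well and rest for 4 hours. Compounds are added across eleven concentrations, and incubated 72 hours before ATP is quantified by luminescence.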

Experiment [3] is described as follows: UWB1.289-WTBRCA1 Cancer Cell Toxicity qHTS against the NCATS CANVASS Library (AID 1347354). The gist of the method:
(§2)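 First, 1000 cells go into each well and rest for 4 hours. Next, an 11-point dilution range is pinned in. Plates then incubate 72 hours before CellTiter-Glo addition and luminescence reading.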

Experiment [4] concerns NAD(P)H diaphorase (Clostridium kluyveri). Briefly: Diaphorse counterscreen qHTS: Assay Interference Panel against the NCATS CANVASS Library (AID 1347362). The essentials:
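Counterscreen for coupling-enzyme interference: resorufin fluorescence from resazurin/NADH turnover, read after 5 min at room temperature. Compounds were tested over an 11-point series after 15 min dark preincubation with diaphorase in PBS-Tween.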
On the technique in general: Counterscreens check selectivity or assay interference.

The nature of experiment [5]: SDT Cancer Cell Toxicity qHTS against the NCATS CANVASS Library (AID 1347365). Note: nearly all actives have a fitted effect of over 60% in size. Note: potency is the fitted concentration of half-maximal effect. The gist of the method:
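Cytotoxicity is measured from cellular ATP: compounds in an 11-point concentration series are pinned onto SDT cells, incubated 72 hr at 37C, then CellTiterGlo is added and luminescence read.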

The nature of experiment [6]: KB-3-1 Cancer Cell Toxicity qHTS against the NCATS CANVASS Library (AID 1347366). Note: nearly all actives have a fitted effect of over 75% in size. The gist of the method:
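Seed KB-3-1 cells at 500/well in DMEM with 10% FBS, add compounds, incubate 72 hr at 37C and 5% CO2, then add CellTiter-Glo and read luminescence after 10 minutes.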

Experiment [7] is described as follows: qHTS for Hypoxia signaling pathway (HIF-1) agonists against the NCATS CANVASS Library (AID 1347375). The essentials:
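Cells plated and rested 5 h, compounds pinned in DMSO across 11 concentrations, incubated 17 h at 37C, loaded with CCF4-AM for 2 h, fluorescence read at 460 and 530 nm, then CellTiter-Glo luminescence measured for viability and normalization.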

A short description of experiment [8]: DH5-alpha competent E. coli microbial cell viability qHTS against the NCATS CANVASS Library (AID 1347377). The settings on record: outcome: dose series up to 46.1 µM unless noted. The gist of the method: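 Bacteria were dispensed at 0.2 OD, then compounds were pin-transferred. Plates were incubated overnight at 37C, after which BacTiter-Glo was added and luminescence measured 20 min later.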

Experiment [9] can be described thus: qHTS for H2AX Agonists against the NCATS CANVASS Library (AID 1347378).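 Note: phospho-H2AX S139 level in CHO-K1 lysates by TR-FRET emission ratio.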 The essentials:
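Following overnight seeding, CHO-K1 cells are incubated with a concentration series of compound for 3 hr at 37C (final DMSO 0.76%). Cells are then lysed, detection antibodies added, and emission ratio 665/620 nm recorded after 24 hr at room temperature.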

Experiment [10] can be described thus: qHTS for Activators of p53 Stress Response Pathway screened against the NCATS CANVASS Library (AID 1347388). The essentials:
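Beta-lactamase reporter driven by p53 response elements in HCT-116 cells, read as the 460 nm/530 nm emission ratio after CCF4 loading, following 16 h of exposure to an 11-point series. Cell viability was measured in the same wells by CellTiter-Glo luminescence.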

Experiment [11] is described as follows: Secretion counterscreen for inhibitors of the SERCaMP assay screened against the NCATS CANVASS Library (AID 1347390).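 Note: light from luciferase secreted into medium read as a measure of general secretion; series mostly up to about 77 µM.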 The gist of the method:
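Counterscreen identifying compounds that disrupt secretion, using SH-SY5Y cells with a constitutively secreted Gaussia luciferase reporter. A 20 h compound exposure (top 77 uM) precedes luminescent detection with coelenterazine.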

Experiment [12] can be described thus: qHTS for activators of dead-cell proteases activity screened against the NCATS CANVASS Library (AID 1347392).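 Note: luminescence from protease leaking out of membrane-damaged cells cleaving impermeant substrate; rising signal means more cytotoxicity.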 The gist of the method:
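Luminescent dead-cell protease readout (AAF-aminoluciferin, 15 min, room temperature) after 5 h compound treatment of HepG2 cells (2000/well, pre-attached 18 h). Eleven concentrations.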

Experiment [13] in a line: qHTS for inhibitors of ER calcium dysfunction: SERCaMP assay screened against the NCATS CANVASS Library (AID 1347393). Note: nearly all actives have a fitted effect of over 40% in size. Note: potency is the fitted concentration of half-maximal effect. The gist of the method: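 Thapsigargin-induced ER calcium depletion drives GLuc-SERCaMP secretion from SH-SY5Y cells; compounds given 16 h beforehand were scored by lowered coelenterazine luminescence after 4 h challenge.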
Experiment [14] can be described thus: qHTS for inhibitors of Wild type Zika virus screened against the NCATS CANVASS Library (AID 1347396).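 Note: ATP luminescence of surviving cells so rescue from viral cell killing; series mostly up to about 46 µM.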 The gist of the method:
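Using ATP-based luminescence (CellTiter Glo), this screen scores rescue of Vero 766 cells from wild-type Zika killing at 72 h post-infection. Compounds are tested in a concentration series.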

Experiment [15] can be described thus: Redox Reaction Profiling qHTS: Assay Interference Panel against the NCATS CANVASS Library (AID 1347401). Note: potency is the fitted concentration of half-maximal effect. The gist of the method: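 Redox-cycling liability assessed as DTT-driven conversion of resazurin (5 uM, with 200 uM DTT, HEPES pH 7.3) to fluorescent resorufin. Fluorescence at 525/598 nm measured initially and after 15 min dark incubation.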
Experiment [16] can be described thus: SW1088 Cancer Cell Toxicity qHTS against the NCATS CANVASS Library (AID 1347350). Note: series mostly up to about 38 µM; nearly all actives have a fitted effect of over 75% in size. The essentials:
as §1

Experiment [17] is described as follows: HEK-293 Cancer Cell Toxicity qHTS against the NCATS CANVASS Library (AID 1347355). Note: series mostly up to about 46 µM; nearly all actives have a fitted effect of over 65% in size. The essentials: as §2
Experiment [18] is described as follows: KB-8-5-11 Cancer Cell Toxicity qHTS against the NCATS CANVASS Library (AID 1347364). Note: nearly all actives have a fitted effect of over 75% in size. The gist of the method:
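Terse: KB-8-5-11, 500 cells/well, 72 hr, 37C/5% CO2, 11-pt titration, CellTiter-Glo readout; confirmatory runs ± 1uM tariquidar in medium.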

A short description of experiment [19]: qHTS for Hypoxia signaling pathway (HIF-1) antagonists against the NCATS CANVASS Library (AID 1347374).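 Note: HRE-bla ME-180 cells stimulated with cobalt chloride to stabilize HIF-1alpha; series mostly up to about 38 µM; nearly all actives have a fitted effect of over 60% in size.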 The essentials: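 Antagonism scored as loss of CoCl2-driven (60 uM stock added) HRE beta-lactamase signal, read by CCF4 FRET at 460/530 nm. Compounds were tested in an 11-point series on ME-180 reporter cells for 17 hrs at 37C, with parallel CellTiter-Glo cytotoxicity.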

Experiment [20] in a line: Viability qHTS for inhibitors of the SERCaMP assay screened against the NCATS CANVASS Library (AID 1347400). Note: series mostly up to about 92 µM; nearly all actives have a fitted effect of over 70% in size. The essentials: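 Seed SH-SY5Y-GLuc SERCaMP MJH297 cells at 1000 per well, incubate 4 h, add compounds across an 11-point range, incubate 48 h at 37C, then add CellTiter-Glo and read luminescence.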

Each structure is given as a SMILES string. Records with an inconclusive call do not appear. A number with no mark means an inactive call. Calls of active or inactive are those of the source. Calls come from the whole dose curve; as a rule, active = well fitted curve in the direction sought with a large enough effect; inconclusive = small, poorly fitted or top-dose-only effect, or another doubt; inactive = no such curve, though single readings can be large; an effect the other way counts as inactive or inconclusive.

Turning to `CC(C)(Br)[C@@H](Cl)C[C@H](Br)[C@](C)(Cl)/C=C/Br`, the Potency in experiment [1] is 18.8 µM (active); in [2] it was 2.35 µM (active); in [5], 18.7 µM (active); in experiment [13], 21.6 µM (active); in [15], 30.4 µM (active). For the same compound, the Potency entry in [3], in experiment [4], in experiment [6], in experiment [7], in experiment [9] and in [10] was “inactive” in each case. In addition, the Potency entry in experiment [11], in experiment [12] and in experiment [14] was “inactive” each time. Besides, the result in [8] was inactive.
For the compound `O=C1c2c(O)cc(O)cc2O[C@@H](c2ccc(O)cc2)[C@@H]1c1c(O)cc(O)c2c(=O)cc(-c3ccc(O)c(O)c3)oc12`, the Potency entry in [1], in experiment [16], in [2], in experiment [3], in experiment [17] and in experiment [4] was “inactive” each time. Further, the Potency entry in experiment [18], in [5], in experiment [6], in experiment [19], in experiment [7] and in experiment [9] was “inactive” throughout. Also, the Potency result in experiment [11], in [12], in experiment [13], in experiment [14], in experiment [20] and in experiment [15] was “inactive” each time.
Regarding `O=C1C[C@@H](c2ccc(O)c(-c3c(O)cc(O)c4c3O[C@H](c3ccc(O)cc3)CC4=O)c2)Oc2cc(O)cc(O)c21`, the Potency entry in experiment [16], in experiment [2], in [3], in experiment [17], in [4] and in experiment [18] was “inactive” each time. The Potency result in experiment [5], in [6], in experiment [19], in experiment [7], in [9] and in [10] was “inactive” throughout. Moreover, the Potency entry in [11], in experiment [12], in experiment [13], in experiment [14], in experiment [20] and in experiment [15] was “inactive” in each case. The call in experiment [8] was inactive.
Regarding `C=C[C@]1(C)CC[C@@H]([C@H](C)C(=O)OCC)O1`, the Potency entry in experiment [1], in experiment [16], in [3], in [4], in [6] and in experiment [19] was “inactive” each time. Also, the Potency entry in experiment [7], in experiment [9], in experiment [10], in experiment [11], in experiment [12] and in experiment [13] was “inactive” each time. In addition, the Potency result in experiment [14], in experiment [20] and in experiment [15] was “inactive” each time. For the same compound, the compound was classed as inactive in [8].
For `CC(=O)[C@@H]1[C@@H](O)C[C@H]2[C@]3(C)CC[C@H]4C(C)(C)CCC[C@]4(CO)[C@H]3C[C@H]3OC(=O)[C@@H]1[C@@]32C`, the Potency result in [16], in [2], in [3], in experiment [4], in [18] and in [5] was “inactive” throughout. Moreover, the Potency entry in [6], in experiment [19], in experiment [7], in experiment [9], in experiment [10] and in [11] was “inactive” each time. In addition, the Potency result in experiment [12], in experiment [14], in [20] and in experiment [15] was “inactive” throughout. Moreover, the call in experiment [8] was inactive. Further, the Potency in [13] was 38.4 µM (active).
